In PubChem BioAssay (NCI) one finds growth data, which are given here for 15 compounds.

Assay in all cases: NCI-60 one-dose screen, 48 h (100 = growth as untreated, 0 = no growth, -100 = all killed)
Common to all, as to conditions: 10 µM unless noted

In test [1] the test system is SR leukemia.
The test system of test [2] is RPMI-8226 leukemia.
For test [3], the system named is OVCAR-5 ovarian.
Test [4] relates to SK-OV-3 ovarian.
The subject of test [5] is IGROV1 ovarian.
The test system of test [6] is OVCAR-3 ovarian.
Test [7] has as its system HS 578T breast.
The subject of test [8] is NCI/ADR-RES ovarian.
Test [9] deals with OVCAR-8 ovarian.
In test [10] the test system is OVCAR-4 ovarian.

About 83,000 compounds went through this panel and 20% of them were active in at least one assay; those are over-represented in the sample as a whole.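 Growth was measured after 48 h exposure to one concentration of compound in 96-well plates. Values under 10 count as active.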 A number with no mark means an inactive call. Activity calls are given as the source filed them.

As for `N=c1ccc2nc3ccc(N)cc3sc-2c1`, the growth in [1] is 38.2%; in test [2], 30%; in [3] it was 48.1%; in test [4], 58.4%; in test [5], 40.6%; in test [6], 0.418% (active). In addition, the growth in [7] was 51.9%; in test [8] it was 9.73% (active).
`CN(CCCCCl)P(=O)(OCc1ccc([N+](=O)[O-])o1)C(F)(F)C[C@H](NC(=O)CNC(=O)c1ccc(N=[N+]=[N-])cc1)C(=O)NCCc1ccc(O)cc1` (stereo partly specified): the growth was 9.22% (active) in test [1]; 107% in [9]; 123% in test [3]; 95.2% in test [10]; 113% in [4]; 84.3% in test [5]. The growth in test [6] is 109%; in test [7] it was 84.4%; in test [8] it was 103%.
As for `Cc1ccc(S(=O)(=O)C2=C3C(=C(c4ccccc4)c4ccccc43)CN(S(=O)(=O)c3ccc(C)cc3)C2)cc1`, the growth in test [1] is 3.89% (active); in [2], -21.7% (active); in [3], 93.7%; in [10] it was 70.3%; in test [4], 92.6%; in test [5], 54%. For the same compound, the figures for the growth in test [6], in test [7] and in test [8] were 56.9%, 62.4% and 27.8%, respectively.
For `CCN(CC)CCCC(C)Nc1c2ccc(Cl)cc2nc2cc(OC)c(OC)cc12` (stereo unspecified), the growth in [1] was -14.2% (active); in test [2] it was -33% (active); in test [3] it was 50.9%; in test [10], -30.7% (active); in test [4], 40.5%; in test [5], 24.3%. For the same compound, the growth in test [6] is 34.4%; in test [7] it was 44.2%; in test [8], 28.8%.
Regarding `COc1ccc(-c2nc3sc(-c4cc(OC)c(OC)c(OC)c4)nn3c2/C=C2/C(=O)Nc3ccc(F)cc32)cc1`, the growth is 18.6% in test [1]; 13.3% in [2]; 3.01% (active) in test [3]; -32.4% (active) in test [10]; 6.67% (active) in [4]; -39.3% (active) in test [5]. Further, the growth in [6] is -60.9% (active); in [7], 30.3%; in [8] it was 37.6%.
For `COc1ccc(/C(C#N)=C/c2cc(OC)c(OC)c(OC)c2)cc1`, the growth is 11.8% in test [1]; 31.2% in test [2]; 65.6% in test [3]; 87.8% in test [10]; 47.6% in [4]; 44.9% in [5]. In addition, the results for the growth in [6], in test [7] and in test [8] were 36.1%, 91.4% and 20.7%, respectively.
For `CC(=O)Nc1ccc(/C=C/C(=O)c2ccccc2)cc1`, the growth in test [1] was 3.34% (active); in test [2] it was -8.05% (active); in test [3], 113%; in test [10], 106%; in [4] it was 101%; in [5] it was 43%. Besides, the growth is 57.6% in test [6], 81.7% in test [7] and 103% in test [8].
Consider `CN(C)c1ncnc2c1ccn2C1OC(CO)C(O)C1O` (stereo unspecified), for which the growth in test [1] is 89.5%; in [9], 0.899% (active); in test [3], 39.5%; in test [10], 33.3%; in [4], 33.7%; in [5], -0.957% (active). In addition, the growth was 25.9% in test [6], 17.5% in test [7] and 1.88% (active) in [8].
Take `C=C(C)[C@@H]1CC[C@]2(C(=O)O)CC[C@]3(C)[C@H](CC[C@@H]4[C@@]5(C)C[C@@H](CC#Cc6ccc(C(F)(F)F)cc6)[C@H](O)C(C)(C)[C@@H]5CC[C@]43C)[C@@H]12`: the growth in test [1] was 15.6%; in test [2] it was 9.12% (active); in test [3], 52%; in test [10] it was 1.55% (active); in test [4], 36.2%; in test [5], 19.5%. The growth in test [6] is -3.44% (active); in [7], 24.1%; in test [8], 76.1%.
For `O=C1CCCCC1(c1ccccc1)c1ccccc1`, the growth in test [1] is 106%; in test [2] it was 111%; in test [3], 97.4%; in [10], 71.8%; in [5], 101%; in test [6] it was 106%. Further, the values for the growth in [7] and in test [8] were 99.7% and 96.1%, respectively.
With `C/C=C(\C)C(C(=O)NC1CCCCC1)N(C(=O)C1CCc2cc(F)ccc2O1)c1ccc(Cl)cc1` (stereo unspecified), the growth in test [1] was 111%; in test [2], 100%; in [3], 103%; in test [4], 98.4%; in test [5], 103%; in [6], 111%. The results for the growth in test [7] and in [8] were 94.7% and 97.2%, respectively.
On to `O=C(NCc1cn(Cc2cccc(Oc3ccccc3)c2)nn1)c1cccnc1Nc1ccc(F)cc1`, for which the growth in [1] is 28.3%; in [9], 67.2%; in test [3] it was 89.3%; in test [10], 86.1%; in [4], 52.2%; in [5] it was 79.4%. Moreover, the growth in test [6] was 35.9%; in test [7], 76.7%; in test [8] it was 31.7%.
`Cc1ccc(Nc2nnc(-c3ccc(Cl)cc3)o2)c(C)c1`: the growth in test [1] is 53%; in test [2], 89.6%; in test [3] it was 99%; in [10], 82.1%; in test [5], 87.2%; in [6] it was 82.4%. The growth in test [7] was 87.9%; in test [8], 45.6%.
Consider `O=C(Oc1ccccc1[N+](=O)[O-])C1CCCN1C(=O)OCc1ccccc1` (stereo unspecified), for which the growth in test [1] is 82.4%; in [2] it was 97.3%; in test [3] it was 109%; in test [10], 103%; in test [4], 108%; in [5] it was 109%. For the same compound, the growth is 110% in test [6], 112% in [7] and 92.7% in test [8].
For `Clc1ccc2c(NC3CCC(NC4CCCCC4)CC3)ccnc2c1` (stereo unspecified), the growth is -3.32% (active) in test [1]; 52.2% in test [9]; 84.4% in test [3]; 50% in test [10]; 73.4% in test [4]; 83.4% in test [5]. Further, the values for the growth in [6], in test [7] and in test [8] were 85.3%, 67.5% and 68%, respectively.
